SKN-1 block: C. elegans SKN-1 inhibition | inhibition, % at 21.8 µM | 0.49% of 360,000 active | C. elegans VP596 Pgst-4::GFP/RFP ratio, acrylamide-induced, 24 h;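 active = interference check ratio from 0.5 to 1.5 plus GFP to RFP signal ratio inhibition reaching or exceeding a fixed threshold, cut at about 30% in these data, passing the limit was not always enough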
ATG4B inh: inhibitors of human ATG4B cysteine protease; Q9Y4P1; ATG4B cleavage of LC3-PLA2, NBD-HPC fluorescence, 1 h; inhibition, % at 8.33 µM; 0.51% of 340,000 active; in the data active = inhibition above about 40%
MPTP block: inhibitors of mitochondrial permeability transition pore; isolated mouse mitochondria, Ca2+ swelling absorbance, 30 min; inhibition, % at 10 µM; 1.4% of 360,000 active; AID 602449;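 active = inhibition of 50% or more, scaled per plate between neutral and stimulator controls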;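 also: 0% = DMSO wells given calcium and 100% = 1 mM EGTA wells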
NRP1-CendR mod: NRP-1/CendR interaction modulation. 0.85% of 360,000 active. inhibition, % at 25 µM. AID 602438. FAM-RPARPAR peptide binding to NRP-1, fluorescence polarization;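 active = inhibition or corrected inhibition above about 18%, plus a signal ratio from 0.5 to 1.5, limit read from the data, passing the limit was not always enough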
CFTR F508del cor: CFTR F508del correction in bronchial cells; CFBE cells, YFP halide quenching; stimulated with forskolin plus potentiator P3; % fluorescence drop versus neutral controls; activity (quench increase), % at 7.58 µM; 0.36% of 350,000 active;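 active = mean added fluorescence quench of at least 8% versus neutral control, with both replicates also reaching 8%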;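 also: cells transiently co-express mutant CFTR-F508del with the halide-sensitive YFP; corrector assay measuring rescue of mutant channel to the surface after 24 h compound exposure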
MPTP counter: membrane potential counter-screen of mitochondrial pore inhibitors | isolated mitochondria, Rhodamine 123 fluorescence | AID 624504 | inhibition, % at 10 µM | shares compounds with MPTP block | 78% of 5,000 active; in the data active = inhibition above about 22%;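 also: 0% = DMSO vehicle and 100% = positive control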
MPTP abs DR: MPTP inhibition, dose response swelling confirmation | shares compounds with MPTP block | isolated mitochondria swelling, absorbance | IC50, µM | 58% of 780 active | AID 651561; in the data active = IC50 below about 20 µM
MPTP counter DR: counter-screen for mitochondrial permeability transition pore inhibitors, dose response. IC50, µM. isolated mitochondria counterscreen, fluorescence read-out. 49% of 780 active. AID 651564. shares compounds with MPTP block; in the data active = IC50 below about 80 µM
Numbers without * were called inactive; i = inactive; nt = not tested or not shown; + = active, no number; ! = not confirmed by another sample. A selection: hits, their analogues and other compounds. The true share with any hit is near 2.7%.

SMILES	SKN-1 block	ATG4B inh	MPTP block	NRP1-CendR mod	CFTR F508del cor	MPTP counter	others
CCN(CC)S(=O)(=O)c1ccc(N2CCc3ccccc3C2)nc1	-8.6	19.4	-2.5	-10.9	3.7	nt
CSC1=NSC2=NC(=O)/C(=C\c3coc4ccccc4c3=O)C(=N)N12	-30.3	10.2	95.1*	122.2	nt	89.6*
Cc1ccc(NC(=O)CN2CC(C)SC2=NC2CCCCC2)cc1 (stereo not given)	-1.4	4.2	51.7*!	-4.2	0.2	-11.5	MPTP abs DR=12.7*;MPTP counter DR=>80
O=C(COC(=O)C1CC2C=CC1C2)Nc1cccc(S(=O)(=O)N2CCCCCC2)c1 (stereo not given)	4.0	5.1	65.1*	11.8	nt	70.2*
O=c1cc(Nc2ccc3c(c2)OCCO3)[nH]c(=O)n1C1CCCCC1	4.3	-8.1	1.8	-3.1	nt	nt
COc1ccc(S(=O)(=O)N2CC(C(=O)O)Oc3ccc(Cl)cc32)cc1 (stereo not given)	-12.6	5.5	-0.9	-1.1	0.8	nt
FC(F)Oc1ccc(NC(=S)NNc2ccnc3cc(Cl)ccc23)cc1	5.4	4.2	101.0*	-107.1	-1.3	65.0*
CC(C)(CNC(=O)c1ccc(NS(=O)(=O)c2ccc(F)cc2)cc1)N1CCOCC1	-22.3	3.4	0.1	-6.5	-2.7	nt
O=C(Nc1ccc(F)cc1)C(Sc1nc2ccccc2[nH]1)c1ccccc1 (stereo not given)	5.4	-7.9	97.1*	-0.8	nt	86.9*
Cc1ccc2c(c1)c1c(n2CC(O)CNC2CCCCC2)CCCC1 (stereo not given)	1.6	-0.6	79.6*	3.3	2.0	-20.4
COc1ccccc1-c1ccc2c(c1)O[C@@H](CN(C)CC1CC1)[C@@H](C)CN([C@H](C)CO)S2(=O)=O	nt	nt	nt	nt	-3.1	nt
COc1ccc(S(=O)(=O)N(C)C[C@H]2OCCCC[C@H](C)Oc3ccc(NC(=O)CCC(F)(F)F)cc3C(=O)N([C@@H](C)CO)C[C@H]2C)cc1	nt	nt	nt	nt	-0.6	nt
COc1ccc(N=Nc2ccc(N)nc2N)cc1	25.6	-2.3	0.7	-24.4	2.6	nt
CC(=O)c1c(C)[nH]c(C(=O)CSc2ccc(F)cc2)c1C	-2.0	5.0	90.4*	-4.9	1.9	83.5*
O=S(=O)(NCC(Nc1ccc(Cl)cc1)c1ccccc1)c1ccccc1 (stereo not given)	4.1	7.8	74.7*	-6.2	nt	86.8*
CC(C)NC(=O)COc1coc(CN2CCN(c3cccc(Cl)c3)CC2)cc1=O	8.1	-1.8	-0.4	7.3	1.3	nt
C=CCN1c2ccccc2[C@]23C[C@@H](C(=O)OC)N(C(=O)c4ccc(Br)cc4)C2=NC(C(=O)OC)=C(C(=O)OC)[C@H]13	-2.3	11.2	-0.4	8.9	-0.4	nt
CC(=O)Nc1ccc(NC2=C/C(=N/S(=O)(=O)c3cccs3)c3ccccc3C2=O)cc1	3.7	-1.6	3.2	2.3	nt	nt
CCOC(=O)c1nnc(-c2cccs2)nc1Oc1ccc(Cl)cc1	-6.8	-6.2	+	-7.0	nt	-5.1	MPTP abs DR=>100;MPTP counter DR=>80
CCOC(=O)c1c(-c2ccccc2)oc2ccc(OCC(O)CN(C)C)cc12 (stereo not given)	14.0	0.4	98.8*	3.5	-1.6	-13.4	MPTP abs DR=6.51*;MPTP counter DR=>80
COc1ccccc1NC(=O)N(C)C[C@H]1OCc2ccccc2-c2ccccc2C(=O)N([C@@H](C)CO)C[C@H]1C	nt	nt	nt	nt	-0.4	nt
CC1CN(CC(=O)Nc2cccc(C(=O)Nc3cccc(C(F)(F)F)c3)c2)CC(C)O1 (stereo not given)	18.3	-1.4	0.9	12.0	nt	nt
Clc1ccc(OCc2nnc(SCc3nc4ccccc4[nH]3)n2Cc2ccco2)cc1	-6.3	-7.1	61.5*	-30.3	nt	34.6*
C=C1CCN(Cc2ccccc2)S(=O)(=O)c2ccccc21	1.8	7.0	-0.1	-3.1	-1.8	nt
C[C@H](NC(=O)C[C@@H]1CC[C@@H]2[C@H](COC[C@@H](O)CN2Cc2ccc(C(F)(F)F)cc2)O1)c1ccccc1	nt	nt	nt	nt	0.2	nt
SMILES	SKN-1 block	ATG4B inh	MPTP block	NRP1-CendR mod	CFTR F508del cor	MPTP counter	others
CC(C)CCCCCCNC(=S)Nc1ccc(S(=O)(=O)N2CCOCC2)cc1	4.8	0.8	84.0*	-4.8	7.5	83.2*
CC1(C)CC(c2nc(-c3ccc(Cl)cc3)cs2)CCS1 (stereo not given)	17.4	-3.1	77.6*	-4.3	nt	-0.2	MPTP abs DR=>100;MPTP counter DR=58.4*
CO[C@@H]1CN(C)C(=O)c2cc(NC(=O)Nc3ccccc3F)ccc2OC[C@@H](C)N(C)C[C@@H]1C	nt	nt	nt	nt	1.5	nt
COc1ccc(S(=O)(=O)Cc2ccc(C(=O)NC(C)C)o2)cc1	-0.1	4.7	-1.1	-4.4	2.3	nt
Clc1ccc(CSc2ccc(-c3ccco3)nn2)cc1	14.5	-8.8	14.1	4.4	0.0	nt
CC1CCCN(c2nc(-c3cccnc3)nc3scc(-c4ccccc4)c23)C1 (stereo not given)	11.4	-1.9	73.1*	-24.9	nt	-2.2	MPTP abs DR=6.95*;MPTP counter DR=>80
Cc1cc(OCC(=O)Nc2ccncc2)cc(C)c1Br	-7.4	2.6	91.4*	-8.2	nt	96.8*
Cc1ccc(Cl)cc1NC(=O)c1cc2ccccc2cc1O	24.0	-3.6	98.9*	2.4	-7.1	74.2*
O=C(Nc1ccc(Cl)cc1)Nc1ccc2c(c1)N1CCN=C1S2	28.5	-4.7	92.8*	-0.2	nt	76.9*
CCCCc1ccc(N/C(N)=N/c2nc(C)cc(C)n2)cc1	8.3	0.7	87.3*	-6.2	-0.2	89.3*
CCOC(=O)N1CCN(CCC(=O)c2ccc(Cl)cc2)CC1	9.9	-6.8	103.1*	-6.0	nt	4.4	MPTP abs DR=i;MPTP counter DR=>80
C/C(=C\c1ccccc1)C(=O)Nc1nc2ccc([N+](=O)[O-])cc2s1	4.2	31.9	53.4*	-3.6	-1.1	65.6*
C[C@@H]1CN([C@H](C)CO)C(=O)Cc2cc(NC(=O)Nc3ccc(C(F)(F)F)cc3)ccc2O[C@@H]1CN(C)C(=O)Nc1ccccc1	nt	nt	nt	nt	2.2	nt
CC(C)(C)n1ncc(Oc2ccccc2[N+](=O)[O-])c(Cl)c1=O	6.6	2.6	85.9*	10.8	2.5	34.2*
Cc1nc(N2CCC(C)CC2)c2c(C)c(C(=O)Nc3cccc(C(F)(F)F)c3)sc2n1	-0.8	-4.3	84.0*	1.3	nt	16.8	MPTP abs DR=i;MPTP counter DR=7.7*
O=C(Nc1ccc(C(F)(F)F)cc1)C1CCN(S(=O)(=O)c2ccc(N3CCCC3=O)cc2)CC1	5.8	-4.6	92.1*	11.8	4.4	88.5*
CO[C@@H]1CN(C)C(=O)c2cc(NC(C)=O)ccc2OC[C@@H](C)N(CC2CC2)C[C@H]1C	nt	nt	nt	nt	2.8	nt
S=C(Nc1ccccc1Oc1ccccc1)NC1CCCC1	0.5	23.9	0.0	1.7	-0.3	nt
CCSc1nsc(NC(=O)Nc2cccc(F)c2)n1	16.0	6.0	97.6*	-4.4	nt	80.4*
